From the supplement of paper PMC8728848
The sample as a whole holds a higher share of the strongest signals than the screen did.

Columns and labels:
Experiment in all cases: glycan array binding signal (z-score within array); higher = stronger binding
Conditions in all cases: glycan notation: IUPAC condensed, linker removed
[1] = target: Fuc(a1-2)Gal(b1-3)GalNAc(b1-3)Gal
Summary of the method: (§1)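 Columns mapping to the same glycan were averaged after glycan names were converted to IUPAC-condensed notation. The data come from 3228 arrays in the Consortium for Functional Glycomics database, limited to those with an available protein sequence. Binding is reported as a within-array Z-score averaged across arrays of one protein sequence and across linkers.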

Fuc(a1-2)Gal(b1-3)GlcNAc = target: Fuc(a1-2)Gal(b1-3)GlcNAc
Summary of the method: as §1

[2] = target: Fuc(a1-2)Gal(b1-3)GlcNAc(b1-3)[Gal(b1-4)GlcNAc(b1-6)]Gal(b1-4)Glc
Summary of the method: as §1

[3] = target: Fuc(a1-2)Gal(b1-4)GlcNAc(b1-3)Gal(b1-4)GlcNAc(b1-3)Gal(b1-4)GlcNAc
Summary of the method: as §1

[4] = target: Fuc(a1-2)Gal(b1-4)[Fuc(a1-3)]GlcNAc
Summary of the method: as §1

[5] = target: Fuc(a1-2)Gal(b1-4)[Fuc(a1-3)]GlcNAc(b1-2)[Fuc(a1-2)Gal(b1-4)[Fuc(a1-3)]GlcNAc(b1-4)]Man(a1-3)[Fuc(a1-2)Gal(b1-4)[Fuc(a1-3)]GlcNAc(b1-2)Man(a1-6)]Man(b1-4)GlcNAc(b1-4)GlcNAc
Summary of the method: as §1

[6] = target: Fuc(a1-2)[Gal(a1-3)]Gal(b1-3)GlcNAc
Summary of the method: as §1

[7] = target: Fuc(a1-2)[Gal(a1-3)]Gal(b1-4)GlcNAc(b1-2)Man
Summary of the method: as §1

[8] = target: Fuc(a1-2)[Gal(a1-3)]Gal(b1-4)GlcNAc(b1-6)GalNAc
Summary of the method: as §1

[9] = target: Fuc(a1-2)[GalNAc(a1-3)]Gal(b1-4)GlcNAc(b1-2)Man(a1-3)[Fuc(a1-2)[GalNAc(a1-3)]Gal(b1-4)GlcNAc(b1-2)Man(a1-6)]Man(b1-4)GlcNAc(b1-4)GlcNAc
Summary of the method: as §1

[10] = target: Fuc(a1-2)[GalNAc(a1-3)]Gal(b1-4)GlcNAc(b1-6)GalNAc
Summary of the method: as §1

[11] = target: Fuc(a1-2)[GalNAc(a1-3)]Gal(b1-4)[Fuc(a1-3)]GlcNAc(b1-3)GalNAc
Summary of the method: as §1

[12] = target: Fuc(a1-3)[Gal(b1-4)]GlcNAc(b1-3)Gal(b1-3)[Fuc(a1-4)]GlcNAc
Summary of the method: as §1

[13] = target: Fuc(a1-3)[Gal(b1-4)]GlcNAc(b1-3)Gal(b1-4)[Fuc(a1-3)]GlcNAc
Summary of the method: as §1

[14] = target: Fuc(a1-3)[Gal(b1-4)]GlcNAc(b1-3)Gal(b1-4)[Fuc(a1-3)]GlcNAc(b1-3)Gal(b1-4)[Fuc(a1-3)]GlcNAc
Summary of the method: as §1

[15] = target: Fuc(a1-3)[GalNAc(b1-4)]GlcNAc
Summary of the method: as §1

[16] = target: Gal(a1-3)Gal(b1-3)[Fuc(a1-4)]GlcNAc(b1-2)Man(a1-3)[Gal(a1-3)Gal(b1-3)[Fuc(a1-4)]GlcNAc(b1-2)Man(a1-6)]Man(b1-4)GlcNAc(b1-4)GlcNAc
Summary of the method: as §1

[17] = target: Gal(a1-3)Gal(b1-4)GlcNAc(b1-6)GalNAc
Summary of the method: as §1

Gal(a1-3)GalNAc = target: Gal(a1-3)GalNAc
Summary of the method: as §1

[18] = target: Gal(a1-3)[Gal(a1-4)]Gal(b1-4)GlcNAc
Summary of the method: as §1

Gal(a1-4)Gal(b1-4)Glc = target: Gal(a1-4)Gal(b1-4)Glc
Summary of the method: as §1

[19] = target: Gal(b1-3)GalNAc(b1-4)Gal(b1-4)Glc
Summary of the method: as §1

[20] = target: Gal(b1-3)GlcNAc(b1-2)Man(a1-3)[Gal(b1-3)GlcNAc(b1-2)Man(a1-6)]Man(b1-4)GlcNAc(b1-4)GlcNAc
Summary of the method: as §1

[21] = target: Gal(b1-3)GlcNAc(b1-6)[Gal(b1-3)]GalNAc
Summary of the method: as §1

Gal(b1-3)GlcNAc6S = target: Gal(b1-3)GlcNAc6S
Summary of the method: as §1

[22] = target: Gal(b1-3)[Fuc(a1-4)]GlcNAc(b1-2)Man(a1-3)[Gal(b1-3)[Fuc(a1-4)]GlcNAc(b1-2)Man(a1-6)]Man(b1-4)GlcNAc(b1-4)[Fuc(a1-6)]GlcNAc
Summary of the method: as §1

[23] = target: Gal(b1-3)[GlcNAc(b1-6)]GalNAc
Summary of the method: as §1

[24] = target: Gal(b1-4)GalNAc(a1-3)[Fuc(a1-2)]Gal(b1-4)GlcNAc
Summary of the method: as §1

B1: AT5G01260(PC)(40) (Arabidopsis thaliana), Q9LFB0 (protein)
chain: MIGIGRTLTSSSPSKIILEDLPPGIYRYGTEIFTSVPRKTFHHIKFLRLDSAQSSRILKPVPLRSSSIKDSQVNVEDEEIEASNKTVRVRFQLRKECVFGEHFFIVGDDPVFGGLWDPETALPLNWSDGNVWTVDLDLPVGRLVEFKLLLKAQTGEILWQPGPNRALETWETNKTIRICEDWDNADLQMMIEEDFVPYTNISSIGSEDEDEVLGSVQQNSSVVAVENAGYVSDESAQNSSFSIQSEKTMEPSNGALTAREVIKEAMFTEEESPVLVPGLIPLSDLDNEQVEVINEGKAETFPEVDKKQEPKAERNKKAKVKAISLFEKSEQEAVKSVEQRQYNAVEEEQQRLETEPLGTPDVLFENDIQWGRRTLYKLLSNFRLF
glycan array binding signal (z-score) [1]: -0.3
glycan array binding signal (z-score) (Fuc(a1-2)Gal(b1-3)GlcNAc): -0.85
glycan array binding signal (z-score) [2]: -0.343
glycan array binding signal (z-score) [3]: -0.994
glycan array binding signal (z-score) [4]: -0.291
glycan array binding signal (z-score) [5]: 0.175
glycan array binding signal (z-score) [6]: 0.172
glycan array binding signal (z-score) [7]: -0.675
glycan array binding signal (z-score) [8]: -0.256
glycan array binding signal (z-score) [9]: -0.648
glycan array binding signal (z-score) [10]: -0.387
glycan array binding signal (z-score) [11]: 7.04
glycan array binding signal (z-score) [12]: 0.431
glycan array binding signal (z-score) [13]: -0.975
glycan array binding signal (z-score) [14]: 1.89
glycan array binding signal (z-score) [15]: 1.78
glycan array binding signal (z-score) [16]: 0.054
glycan array binding signal (z-score) [17]: -0.159
glycan array binding signal (z-score) (Gal(a1-3)GalNAc): 2.32
glycan array binding signal (z-score) [18]: 9.44
glycan array binding signal (z-score) (Gal(a1-4)Gal(b1-4)Glc): 1.85
glycan array binding signal (z-score) [19]: 2.16
glycan array binding signal (z-score) [20]: 0.891
glycan array binding signal (z-score) [21]: -0.659
glycan array binding signal (z-score) (Gal(b1-3)GlcNAc6S): 0.146
glycan array binding signal (z-score) [22]: 0.147
glycan array binding signal (z-score) [23]: 0.411
glycan array binding signal (z-score) [24]: -0.618
